# Reference: PubChem BioAssay (EPA / NIEHS)
# Records with an inconclusive call do not appear. Active and inactive are the calls of the source. How the source made its calls: active means hit-call score of the fitted dose curve at least 0.9, where 1 is the maximum; inconclusive means response in the unintended direction; inactive means score below 0.9.
# Read-out: Cytochrome P450 2C9 (Homo sapiens) (UniProt P11712)
# Experiment: CLD_CYP2C9_24hr: CellzDirect (CLD) Gene Expression Assay for xenobiotic metabolism (CYP2C9) at 24 hours (AID 2283688)
# Protocol: CLD_24hr is a cell-based, multiplexed-readout assay that uses hepatocyte, a human liver primary cell, with measurements taken at 24 hours after chemical dosing in a 96-well plate.CLD_CYP2C9_24hr is one of 16 assay component(s) measured or calculated from the CLD_24hr assay. It is designed to make measurements of mRNA induction, a form of inducible reporter, as detected with chemiluminescence signals by Quantitative Nuclease Protection Assay (qNPA) technology.Data from the assay component CLD_CYP2C9_24hr was analyzed at the endpoint, CLD_CYP2C9_24hr, in the positive analysis fitting direction relative to DMSO as the negative control and baseline of activity. Using a type of inducible reporter, gain-of-signal activity can be used to understand changes in the reporter gene as they relate to the gene CYP2C9. Furthermore, this assay endpoint can be referred to as a primary readout. To generalize the intended target to other relatable targets, this assay endpoint is annotated to the cyp intended target family, where subfamily is xenobiotic metabolism.
# Human hepatocyte cultures were treated daily for two consecutive days with fresh dosing solutions containing appropriate concentrations of the 320 ToxCast chemicals (chemical identities were blinded to CellzDirect and other ToxCast collaborators), vehicle control (0.2% DMSO), and positive control inducers as summarized in Table 1. Due to the large number of treatment groups and chemicals examined, the ToxCast chemicals were divided into two groups (spanning two independent cultures of hepatocytes from separate donor preparations (Hu778: ToxCast plates 1 and 2; Hu776: ToxCast plates 3 and 4). Each preparation of human hepatocyte cultures was treated with respective vehicle control, medium only control, set of six positive controls/reference chemicals for the five hepatic receptor pathways, and a subset of eight of the ToxCast chemicals (indoxacarb, pyrithiobac-sodium, norflurazon, cyhalofop-butyl, methomyl, thiram, acetochlor, and propiconazole). These replicate data, coupled with internal replicates designed within the blinded ToxCast chemical library, provided additional data to evaluate interindividual differences between hepatocyte preparations and their potential impact on chemical profiles.Cell morphology and integrity were evaluated using phase-contrast microscopy as an indicator of hepatocyte cell health (Tyson & Green, 1987). Cultures for each treatment group (i.e., media, vehicle [0.2% DMSO], positive control inducers [multiple concentrations], and the ToxCast chemicals [multiple concentrations]) were observed and cell morphology was assessed relative to vehicle control cultures at each harvest time point (0, 6, 24, or 48 h). […] Images were evaluated at the conclusion of the study to assess changes in cell integrity and account for the effects of chemical exposure on uncharacteristic changes in concentration-dependent gene expression profiles. The results from these determinations of apparent cytotoxicity were annotated (yes/no) alongside the corresponding qNPA data for reference.At the conclusion of each treatment period, hepatocyte cultures (96-well) were washed with 1 volume of HBSS, lysed by addition of 25 ul ArrayPlate lysis buffer (HTG, Tucson, AZ), and 70 ul/well of Denaturation Oil, denatured by incubation at 95C for 10 min, and frozen at approximately -70C until analysis by nuclease protection assay (qNPA) (Roberts et al., 2007). For qNPA analysis, cell lysates were thawed at 50C for approximately 30 min, qNPA probes were added, and samples were incubated at 95C for 10 min to begin the detection process by denaturing the target RNA, dissociating the duplexes and secondary structure hybridization. At the conclusion of the hybridization period, S1 nuclease reagent was added to each sample to digest all nonprotected nucleotides at 50C for 60-90 min. […]
row,Structure (SMILES),outcome
1,CCOP(=O)(OCC)Oc1cc(C)nc(C(C)C)n1,inactive
2,CC(C)=CC1C(C(=O)OCN2C(=O)C3=C(CCCC3)C2=O)C1(C)C (configuration not stated),inactive
3,CCOP(=O)(NC(C)C)Oc1ccc(SC)c(C)c1 (configuration not stated),inactive
4,C[N+]1(C)CCCCC1,inactive
5,COc1ccc(C(=CC(=O)N2CCOCC2)c2ccc(Cl)cc2)cc1OC,inactive
6,CC(=NC#N)N(C)Cc1ccc(Cl)nc1,inactive
7,C=C(C)[C@H]1Cc2c(ccc3c2O[C@@H]2COc4cc(OC)c(OC)cc4[C@@H]2C3=O)O1,inactive
8,CCCCN(CC)c1c([N+](=O)[O-])cc(C(F)(F)F)cc1[N+](=O)[O-],inactive
9,Nc1nc(N)nc(NC2CC2)n1,inactive
10,CN1COCN(Cc2cnc(Cl)s2)C1=N[N+](=O)[O-],inactive
11,CSc1nc(NC(C)C)nc(NC(C)C)n1,inactive
12,CCC(=NOC/C=C/Cl)C1=C(O)CC(C2CCOCC2)CC1=O (configuration not stated),inactive
13,CN(C)C(=O)Nc1cccc(C(F)(F)F)c1,inactive
14,COc1cc(OC)nc(Sc2cccc(Cl)c2C(=O)O)n1,inactive
15,CCOC(=O)CC(SP(=O)(OC)OC)C(=O)OCC (configuration not stated),inactive
16,CNC(=O)ON=C(SC)C(=O)N(C)C,inactive
17,CCOP(=S)(OCC)OC(Cl)C(Cl)(Cl)Cl (configuration not stated),inactive
18,CCCSP(=O)(OCC)Oc1ccc(Br)cc1Cl (configuration not stated),inactive
19,CC(COc1ccc(Oc2ccccc2)cc1)Oc1ccccn1 (configuration not stated),inactive

row,Structure (SMILES),outcome
1,CCOP(=S)(Oc1cnc(C(C)(C)C)nc1)OC(C)C (configuration not stated),inactive
2,CCOP(=O)(SC(C)CC)N1CCSC1=O (configuration not stated),inactive
3,CON=C(C(=O)OC)c1ccccc1CON=C(C)c1cccc(C(F)(F)F)c1,inactive
4,CCCOc1nn(C(=O)NS(=O)(=O)c2ccccc2C(=O)OC)c(=O)n1C,inactive
5,Cc1ccn2nc(S(=O)(=O)Nc3c(F)cccc3F)nc2n1,inactive
6,CCOP(=S)(OCC)Oc1ccc2c(C)c(Cl)c(=O)oc2c1,inactive
7,CCc1cccc(C)c1N(C(=O)CCl)C(C)COC (configuration not stated),inactive
8,CSC1=N[C@@](C)(c2ccccc2)C(=O)N1Nc1ccccc1,inactive
9,O=c1ccc(=O)[nH][nH]1,inactive
10,CCOC(=O)COc1cc(-c2nn(C)c(OC(F)F)c2Cl)c(F)cc1Cl,inactive
11,C#CCC1=C(C)C(OC(=O)C2C(C=C(C)C)C2(C)C)CC1=O (configuration not stated),inactive
12,Nc1c(Cl)cc([N+](=O)[O-])cc1Cl,inactive
13,CCC(CC)Nc1c([N+](=O)[O-])cc(C)c(C)c1[N+](=O)[O-],inactive
14,CC[C@H](C)[C@H]1O[C@]2(C=C[C@@H]1C)C[C@@H]1C[C@@H](C/C=C(\C)[C@@H](O[C@H]3C[C@H](OC)[C@@H](O[C@H]4C[C@H](OC)[C@@H](NC)[C@H](C)O4)[C@H](C)O3)[C@@H](C)/C=C/C=C3\CO[C@@H]4[C@H](O)C(C)=C[C@@H](C(=O)O1)[C@]34O)O2,inactive
15,CNC(=O)Oc1cccc2c1OC(C)(C)O2,inactive
16,C#CC(C)(C)NC(=O)c1cc(Cl)cc(Cl)c1,inactive
17,CCCCSP(=O)(SCCCC)SCCCC,inactive
18,CCc1cccc(CC)c1N(COC)C(=O)CCl,inactive
